For assay [1], the system named is Zika virus NS2B-NS3 protease (linked construct). Kind of assay: Primary screen NINDS Rhodamine qHTS for Zika virus inhibitors (AID 1347160). Note: nearly all actives have a fitted effect of over 55% in size. Note: potency is the fitted concentration of half-maximal effect. In a few lines: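 Rhodamine110-peptide cleavage (1.5 µM substrate) by 25 nM linked NS2B-NS3 enzyme at pH 8.0 (Tris, Tween 20), after 15 min RT preincubation with compounds; 15-min fluorescence change normalized to controls and Hill-fitted.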
In general terms: qHTS replaces the single test concentration by a dilution series.

The subject of assay [2] is Zika virus NS2B-NS3 protease (unlinked complex). Kind of assay: Primary screen GU Rhodamine qHTS for Zika virus inhibitors: Unlinked NS2B-NS3 protease assay (AID 1347159). Note: nearly all actives have a fitted effect of over 60% in size. Note: potency is the fitted concentration of half-maximal effect. In a few lines:
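Percent inhibition came from the 15-min rise in Rhodamine110 fluorescence (1.5 microM substrate, ~15% conversion), normalized to no-inhibitor and no-enzyme wells and Hill-fitted. Unlinked protease, 25 nM, pH 8.0 Tris buffer; compounds up to 114 microM, 15-min preincubation.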

The nature of assay [3]: Confirmatory screen NINDS Rhodamine qHTS for Zika virus inhibitors (AID 1347161).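 Note: purified Zika NS2B-NS3 protease with linked NS2B cofactor domain and Rhodamine110 peptide substrate; series mostly up to about 110 µM; nearly all actives have a fitted effect of over 60% in size.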 In a few lines: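 Aprotinin served as in-plate control. Conditions: 25 nM linked NS2B-NS3, pH 8.0 Tris buffer, titrated compounds, 15 min preincubation and 15 min reaction with 1.5 microM Rhod110 substrate at room temperature.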
Assay [4] is described as follows: Tertiary RLuc qRT-PCR qHTS assay for Zika virus inhibitors (AID 1347169). Note: top concentration of the series differs between compounds; nearly all actives have a fitted effect of over 55% in size. The method in brief: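 Orthogonal cell-based infection assay using recombinant ZIKV-RLuc (Cambodian) in Vero cells; compound added prior to virus at MOI 1-2. Incubation lasts 48-72 hrs at 37 degrees C before live-cell Renilla substrate is added and luminescence measured.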
On the technique in general: In qPCR the cycle at which signal appears reflects the starting amount.

A short description of assay [5]: OV-KATE Cancer Cell Toxicity qHTS against the NCATS CANVASS Library (AID 1347345). Note: potency is the fitted concentration of half-maximal effect. The conditions noted are these: OV-KATE cells viability, CellTiter-Glo luminescence, 72 h. The method in brief: (§1)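 1000 cells/well seeded and rested 4 h at 37 °C before pin transfer of compounds in an 11-pnt series. Exposure 72 h at 37 °C/5% CO2; viability by CellTiter-Glo luminescence after 15 min at room temperature.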

A short description of assay [6]: HPAF-II Cancer Cell Toxicity qHTS against the NCATS CANVASS Library (AID 1347346). Note: potency is the fitted concentration of half-maximal effect; nearly all actives have a fitted effect of over 55% in size. The conditions noted are these: HPAF-II viability, CellTiter-Glo ATP luminescence, 72 h. In a few lines:
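First, HPAF-II cells are plated (1000 cells/well) and held 4 h at 37 degrees C. Next, compounds are pin-transferred as an 11-point series. After 72 h, CellTiter-Glo is added and luminescence measured.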

The nature of assay [7]: UWB1.289 Cancer Cell Toxicity qHTS against the NCATS CANVASS Library (AID 1347347). Note: potency is the fitted concentration of half-maximal effect; nearly all actives have a fitted effect of over 60% in size. As to conditions: UWB1.289 viability, CellTiter-Glo luminescence, 72 h. The method in brief:
as §1

The nature of assay [8]: OV-SAHO Cancer Cell Toxicity qHTS against the NCATS CANVASS Library (AID 1347348). Note: potency is the fitted concentration of half-maximal effect; nearly all actives have a fitted effect of over 55% in size. The conditions noted are these: OV-SAHO viability, CellTiter-Glo luminescence, 72 h. The method in brief: as §1
Assay [9] is described as follows: Panc-1005 Cancer Cell Toxicity qHTS against the NCATS CANVASS Library (AID 1347349). Note: potency is the fitted concentration of half-maximal effect; nearly all actives have a fitted effect of over 60% in size. As to conditions: Panc-1005 viability, CellTiter-Glo luminescence, 72 h. The method in brief:
as §1

Assay [10] can be described thus: SW1088 Cancer Cell Toxicity qHTS against the NCATS CANVASS Library (AID 1347350). Note: potency is the fitted concentration of half-maximal effect; nearly all actives have a fitted effect of over 75% in size. The conditions noted are these: SW1088 viability, CellTiter-Glo luminescence, 72 h. The method in brief: as §1
Assay [11] can be described thus: U-118MG Cancer Cell Toxicity qHTS against the NCATS CANVASS Library (AID 1347351). Note: potency is the fitted concentration of half-maximal effect. The conditions noted are these: U-118MG viability, CellTiter-Glo luminescence, 72 h. The method in brief: as §1
Assay [12] can be described thus: COV-362 Cancer Cell Toxicity qHTS against the NCATS CANVASS Library (AID 1347352). Note: potency is the fitted concentration of half-maximal effect. The conditions noted are these: COV-362 viability, CellTiter-Glo luminescence, 72 h. In a few lines:
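First, 1000 cells go into each well and rest for 4 hours. Next, an 11-point dilution range is pinned in. Plates then incubate 72 hours before CellTiter-Glo addition and luminescence reading.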

SMILES strings stand for the structures. Inconclusive results are not listed. The source made the active and inactive calls. Calls come from the whole dose curve; as a rule, active = well fitted curve in the direction sought with a large enough effect; inconclusive = small, poorly fitted or top-dose-only effect, or another doubt; inactive = no such curve, though single readings can be large; an effect the other way counts as inactive or inconclusive.

Take `COc1cc(C(N)=O)nc(-c2ccccn2)c1O`: the Potency entry in assay [1] was “inactive”.
Take `Fc1ccc(-n2cc(CCCCN3CCC4(CC3)OCc3ccccc34)c3ccccc32)cc1`: the Potency result in assay [2] and in assay [1] was “inactive” in each case.
In the case of `COc1ccc(Cl)c(Nc2ncnc3cc(OCC4CCN(C)CC4)c(OC)cc23)c1`, the Potency entry in assay [2] and in assay [1] was “inactive” each time.
Regarding `COc1cc(CCc2cc(NC(=O)c3ccc(N4CC(C)NC(C)C4)cc3)n[nH]2)cc(OC)c1` (configuration not stated), the Potency result in assay [2] and in [1] was “inactive” throughout.
With `O=C(NCCCc1ccccc1)c1cccc(-c2cc(O)c3ncccc3c2)c1`, in assay [2], the Potency is 89.1 µM (active). Further, the Potency entry in assay [1] and in assay [3] was “inactive” each time.
For `CC1OC(=O)C[C@@H]2C(C(=O)O)=CO[C@@H](O[C@H]3O[C@H](CO)[C@@H](O)[C@H](O)[C@H]3O)[C@H]12` (some centres not stated), the Potency entry in assay [2] and in assay [1] was “inactive” in each case.
On to `CC(=O)O[C@H]1CC2C(COC(=O)CC(C)C)=CO[C@@H](OC(=O)CC(C)C)C2[C@]12CO2` (some centres not stated), for which, in assay [1], the Potency entry was “inactive”.
For the compound `O=C(Nc1ccccc1)N1CCC(Cc2cnc3ccccc3c2)CC1`, the Potency entry in assay [2] and in assay [1] was “inactive” throughout.
Take `COc1cc(O)c2c(c1)C1OC1C[C@H](O)[C@H](O)C(=O)/C=C\C[C@H](C)OC2=O` (some centres not stated): the Potency result in assay [2] and in assay [1] was “inactive” each time.
As to `C=C1C(=O)O[C@H]2CC(=C)[C@H]3CC[C@@](C)(O)[C@@H]3CC12` (some centres not stated), in assay [2], the Potency is 11.2 µM (active). For the same compound, the Potency entry in [1] and in [4] was “inactive” in each case.
In the case of `COC1CC(O[C@H]2CC[C@]3(C)C4CC[C@@]5(C)C(=O)[C@]4(CC[C@@H]3C2)CC[C@@H]5C2=CC(=O)OC2)OC(C)C1OC1OC(COC2OC(CO)C(O)C(O)C2O)C(O)C(O)C1O` (some centres not stated), the Potency entry in assay [2] and in assay [1] was “inactive” in each case.
For `COc1ccc(N2CCN(C(=O)c3cc4c(s3)-c3ccccc3S(=O)(=O)C4)CC2)cc1`, the Potency result in assay [2] and in assay [1] was “inactive” throughout.
As for `C=C(C)[C@@H]1CC=C(COC(=O)NC(=O)c2ncn3c(=O)n(C)nnc23)CC1`, the Potency entry in assay [2] and in assay [1] was “inactive” in each case.
In the case of `CCC(C)CC(=O)OC1C(=O)C(CO)=CC(O)C1C(C)C` (configuration not stated), the Potency result in assay [1] was “inactive”.
The same measure, in the same setting: to `Cc1cc(C)cc(-c2cnc3cc(Cl)c(-c4cccc(O)c4)cc3c2OCCCN)c1` belongs “inactive”.
On the same count and under the same terms, to `CC(C)Nc1nc(Nc2ccccc2)nc(-c2ccccc2)n1` belongs “inactive”; to `C=C1C(=O)OC2/C=C(\CO)CC/C=C(\C=O)C(O)C(OC(=O)C(C)CC)C12` (configuration not stated), “inactive”.
In the case of `CN(C)CCN(Cc1ccccc1)C(=O)c1cc(-c2ccc(F)cc2)n2nc(C(C)(C)C)cc2n1`, the Potency result in assay [2] and in [1] was “inactive” in each case.
Take `CCn1c(=O)n([C@H]2CCCN(c3nccc(-c4cc5ccccc5o4)n3)C2)c2ccccc21`: the Potency result in [2] and in assay [1] was “inactive” throughout.
`C=CC(C)(O)CC/C=C(/C)COC(=O)C(C)C1CCC(C)(C=C)O1` (configuration not stated): the Potency entry in [2] and in [1] was “inactive” throughout.
As for `COc1ccc(C#Cc2ccc(C(=O)N3CCC[C@@H](CO)C3)cc2)cc1`, the Potency result in assay [2] and in assay [1] was “inactive” in each case.
Turning to `CN(C)N(C)C(=O)[C@@]1(Cc2ccccc2)CCCN(C(=O)[C@@H](Cc2c[nH]c3ccccc23)NC(=O)C(C)(C)N)C1`, the Potency entry in assay [2] and in assay [1] was “inactive” in each case.
On to `CC(C)S(=O)(=O)Nc1ccc(F)c(C(=O)c2c[nH]c3ncc(-c4cccnc4)cc23)c1F`, for which the Potency entry in assay [1] was “inactive”.
For the compound `O=C(NCCCNC(=O)c1ccc[nH]c1=O)c1cc(-c2ccccc2)on1`, the Potency result in assay [2] and in assay [1] was “inactive” in each case.
Take `CC(C)CC(=O)c1c(O)cc2c(c1O)C(CC(C)C)C1=C(O2)C(C)(C)C(=O)C(C)(C)C1=O` (configuration not stated): the Potency was 8.91 µM (active) in assay [2]; 7.82 µM (active) in assay [1]; 18.8 µM (active) in assay [5]; 13.3 µM (active) in assay [6]; 13.3 µM (active) in assay [7]; 11.8 µM (active) in [8]. In addition, the Potency was 14.9 µM (active) in [9], 7.49 µM (active) in assay [10], 10.6 µM (active) in [11] and 13.3 µM (active) in [12].
In the case of `CC(=O)OC1[C@H]2[C@@H](C[C@@H](C)[C@@H]3C=CC(=O)[C@@]13C)OC(=O)[C@@H]2C` (some centres not stated), the Potency result in assay [1] was “inactive”.
With `Cc1nc2ccc(-n3ncc(C(=O)c4cc5ccccc5[nH]4)c3N)cc2[nH]1`, the Potency entry in assay [2] and in [1] was “inactive” each time.
In the case of `COc1c(CCC(=O)O)cccc1O[C@@H]1O[C@H](CO)[C@@H](O)[C@H](O)[C@H]1O`, the Potency entry in assay [1] is “inactive”.

(Values after PubChem BioAssay (NCATS).)
